Drawing on ChEMBL document CHEMBL3988442, “University of Dundee, Small-Polar-MMV Screening Library” (2021), this text covers Percent Effect for 11 compounds.

For some of these results: Potency and affinity values are given separately.

Parameters in all cases: scale not given: direction of the effect not stated beside the values
The target of assay [1] is Protein translocase subunit SecA (Escherichia coli (strain K12)) (UniProt P10408). Nature of the assay: Assay to Identify E. coli SecA ATPase Inhibitors. Type of assay: functional. The settings on record: 30 µM.
Chain of Protein translocase subunit SecA (Escherichia coli (strain K12)) (P10408 whole entry): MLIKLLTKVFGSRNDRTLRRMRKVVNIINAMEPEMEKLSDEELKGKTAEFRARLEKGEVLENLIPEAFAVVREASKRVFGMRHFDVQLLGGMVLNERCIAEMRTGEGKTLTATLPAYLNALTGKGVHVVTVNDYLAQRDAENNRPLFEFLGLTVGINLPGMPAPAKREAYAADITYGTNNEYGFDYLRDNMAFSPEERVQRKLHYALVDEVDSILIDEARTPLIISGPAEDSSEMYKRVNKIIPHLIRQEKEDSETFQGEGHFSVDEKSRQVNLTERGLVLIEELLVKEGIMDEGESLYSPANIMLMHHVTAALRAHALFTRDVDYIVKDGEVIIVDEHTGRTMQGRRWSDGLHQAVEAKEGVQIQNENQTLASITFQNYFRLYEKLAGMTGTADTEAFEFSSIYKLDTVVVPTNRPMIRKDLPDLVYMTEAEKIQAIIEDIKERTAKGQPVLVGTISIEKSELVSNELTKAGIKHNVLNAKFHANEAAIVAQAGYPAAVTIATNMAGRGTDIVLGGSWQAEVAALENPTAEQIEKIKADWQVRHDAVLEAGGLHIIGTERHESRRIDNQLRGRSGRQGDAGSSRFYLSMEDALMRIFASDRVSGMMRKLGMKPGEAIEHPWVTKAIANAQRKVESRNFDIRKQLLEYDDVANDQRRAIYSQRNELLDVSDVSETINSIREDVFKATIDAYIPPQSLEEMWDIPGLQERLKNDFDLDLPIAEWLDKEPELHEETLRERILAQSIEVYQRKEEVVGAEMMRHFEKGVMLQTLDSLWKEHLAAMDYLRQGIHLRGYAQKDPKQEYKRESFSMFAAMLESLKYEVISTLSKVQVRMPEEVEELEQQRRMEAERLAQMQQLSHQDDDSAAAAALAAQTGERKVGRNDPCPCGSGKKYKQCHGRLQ
For assay [2], the target named is T1, Ubiquitin-activating enzyme e1, putative (Leishmania donovani (strain BPK282A1)) (UniProt E9BSI1).
T1 sequence (whole entry): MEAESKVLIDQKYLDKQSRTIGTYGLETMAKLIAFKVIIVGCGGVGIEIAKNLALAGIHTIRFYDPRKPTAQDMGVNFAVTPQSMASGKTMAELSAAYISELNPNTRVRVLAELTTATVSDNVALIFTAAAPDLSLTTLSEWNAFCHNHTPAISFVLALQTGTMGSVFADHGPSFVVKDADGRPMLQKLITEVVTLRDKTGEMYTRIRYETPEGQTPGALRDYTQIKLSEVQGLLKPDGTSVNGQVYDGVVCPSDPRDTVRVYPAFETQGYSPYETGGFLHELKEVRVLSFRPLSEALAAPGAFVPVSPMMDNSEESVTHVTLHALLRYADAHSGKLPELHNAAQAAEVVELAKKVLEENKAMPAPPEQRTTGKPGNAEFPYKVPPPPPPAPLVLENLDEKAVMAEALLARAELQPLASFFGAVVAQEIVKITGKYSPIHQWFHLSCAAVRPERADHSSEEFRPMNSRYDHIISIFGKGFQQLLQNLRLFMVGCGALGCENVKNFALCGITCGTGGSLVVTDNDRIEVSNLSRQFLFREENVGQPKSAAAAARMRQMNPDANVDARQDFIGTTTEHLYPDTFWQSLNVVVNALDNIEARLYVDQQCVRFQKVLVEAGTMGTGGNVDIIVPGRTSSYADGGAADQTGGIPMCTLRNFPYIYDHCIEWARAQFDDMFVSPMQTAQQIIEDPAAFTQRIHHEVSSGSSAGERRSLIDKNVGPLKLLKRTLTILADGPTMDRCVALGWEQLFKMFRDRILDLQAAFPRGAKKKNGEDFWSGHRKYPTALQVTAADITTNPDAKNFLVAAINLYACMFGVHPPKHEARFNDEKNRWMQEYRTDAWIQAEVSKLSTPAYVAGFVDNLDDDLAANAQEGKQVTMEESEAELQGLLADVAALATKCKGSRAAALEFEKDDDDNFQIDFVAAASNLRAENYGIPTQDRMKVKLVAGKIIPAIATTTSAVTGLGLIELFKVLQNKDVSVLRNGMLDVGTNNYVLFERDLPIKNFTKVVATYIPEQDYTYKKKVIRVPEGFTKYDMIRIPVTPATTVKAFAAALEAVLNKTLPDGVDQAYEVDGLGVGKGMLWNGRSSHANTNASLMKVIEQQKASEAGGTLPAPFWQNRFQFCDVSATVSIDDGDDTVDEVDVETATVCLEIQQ
The assay is described as follows: Leishmania donovani Ubiquitin Activating Enzyme (LdE1). Format: functional. The settings on record: 30 µM.

Assay [3] addresses AMP-activated protein kinase, AMPK (Homo sapiens) (UniProt P54646+O43741+P54619+Q9UGJ0+Q9Y478+Q13131+Q9UGI9). The assay is described as follows: AMP-dependent Kinase enzyme assay. An in vitro enzyme assay that detects ADP turnover that is directly proportional to AMPK activity. This uses naive AMPK that is activated during the assay with MK-8722. Type of assay: functional. The settings on record: 30 µM.

Assay [4] has as its target Sialic acid-binding Ig-like lectin 9 (Homo sapiens) (UniProt Q9Y336). Nature of the assay: Hs-Siglec9 ALPHAscreen SOP 20170721. The following applies: 10 µM. (In general: Bead proximity is the source of the signal in Alpha formats.)
The subject of the next assay is Trypanosoma cruzi. The assay is described as follows: Trypanosoma cruzi phosphomannomutase and mannose-1-phosphate guanylyltransferase assay. Type of assay: functional. The following applies: 10 µM.
Assay [5] addresses T2, Arginase-2, mitochondrial (Homo sapiens) (UniProt P78540).
T2 sequence (whole entry): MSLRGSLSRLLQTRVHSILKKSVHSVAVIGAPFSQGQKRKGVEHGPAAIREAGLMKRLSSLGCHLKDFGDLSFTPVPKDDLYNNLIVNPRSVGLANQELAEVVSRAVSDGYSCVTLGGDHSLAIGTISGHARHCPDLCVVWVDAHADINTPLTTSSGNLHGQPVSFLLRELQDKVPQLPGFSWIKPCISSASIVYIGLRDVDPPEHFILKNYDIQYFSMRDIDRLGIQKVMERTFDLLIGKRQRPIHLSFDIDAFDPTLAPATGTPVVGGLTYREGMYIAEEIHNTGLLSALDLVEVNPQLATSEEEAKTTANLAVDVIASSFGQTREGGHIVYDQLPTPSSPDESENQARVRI
Nature of the assay: in vitro enzyme assay to detect the production of urea directly proportional to the activity of Arginase II. Also: in the data most compounds retested in dose-response had high values. Format: functional. The following applies: 33.3 µM.

Assay [6] concerns the target T3, Proteasome subunit beta (Trypanosoma cruzi) (UniProt O96673).
T3 sequence (whole entry): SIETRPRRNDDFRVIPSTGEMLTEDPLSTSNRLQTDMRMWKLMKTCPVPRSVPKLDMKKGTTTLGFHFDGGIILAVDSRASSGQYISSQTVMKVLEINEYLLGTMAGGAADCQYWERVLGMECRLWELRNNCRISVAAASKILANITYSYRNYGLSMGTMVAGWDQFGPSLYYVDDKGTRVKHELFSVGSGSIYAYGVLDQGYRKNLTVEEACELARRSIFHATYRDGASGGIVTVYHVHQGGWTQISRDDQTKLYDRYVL
The assay is described as follows: Trypanosoma cruzi proteasome chymotrypsin-like activity (TcProtChymo) assay. Also: in the data most compounds retested in dose-response had high values. Type of assay: functional. The settings on record: 9.37 µM.

The species named for a further assay is Homo sapiens. The assay is described as follows: To identify inhibition of the IFN signalling (Jak-Stat) pathway via expression of an eGFP reporter gene under the control of an IFN-stimulated response element (ISRE) containing MxA promoter. Type of assay: functional. The following applies: 30 µM. (In general: A reporter such as luciferase makes a cellular process visible.)

The target of assay [7] is T4, Tyrosyl-tRNA synthetase, putative (Trypanosoma cruzi (strain CL Brener)) (UniProt Q4DSP6).
T4 sequence (whole entry): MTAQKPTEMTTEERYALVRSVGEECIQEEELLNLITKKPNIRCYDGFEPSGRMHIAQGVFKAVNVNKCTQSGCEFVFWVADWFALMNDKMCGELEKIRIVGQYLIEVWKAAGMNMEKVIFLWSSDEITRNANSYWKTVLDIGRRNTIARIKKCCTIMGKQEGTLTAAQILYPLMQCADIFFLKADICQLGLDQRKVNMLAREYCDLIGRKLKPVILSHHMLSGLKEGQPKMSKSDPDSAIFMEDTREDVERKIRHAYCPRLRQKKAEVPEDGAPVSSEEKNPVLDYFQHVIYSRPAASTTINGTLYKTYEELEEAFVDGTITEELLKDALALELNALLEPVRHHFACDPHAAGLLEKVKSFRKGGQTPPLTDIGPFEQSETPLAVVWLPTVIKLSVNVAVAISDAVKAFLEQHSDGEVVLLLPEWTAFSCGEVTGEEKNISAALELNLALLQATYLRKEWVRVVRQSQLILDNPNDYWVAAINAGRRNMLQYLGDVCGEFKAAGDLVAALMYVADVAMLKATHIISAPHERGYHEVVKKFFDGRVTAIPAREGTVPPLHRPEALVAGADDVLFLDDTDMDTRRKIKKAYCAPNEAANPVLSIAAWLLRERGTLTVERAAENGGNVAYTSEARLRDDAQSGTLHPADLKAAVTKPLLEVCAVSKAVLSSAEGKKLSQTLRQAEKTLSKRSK
The assay is described as follows: Trypanosoma cruzi tyrosyl tRNA synthetase (TcYRS) _High Tyrosine SOP. Also: in the data most compounds retested in dose-response had high values. Format: functional. The settings on record: 30 µM.

For assay [8], the target named is T4, Tyrosyl-tRNA synthetase, putative (Trypanosoma cruzi (strain CL Brener)). Nature of the assay: Trypanosoma cruzi tyrosyl tRNA synthetase (TcYRS) SOP. Type of assay: functional. The following applies: 30 µM.
Assay [9] deals with Chromo domain-containing protein 1 (Saccharomyces cerevisiae (strain ATCC 204508 / S288c) (Baker's yeast)) (UniProt P32657). Nature of the assay: ScCHD-1 Enzyme Inhibition Assay. Also: in the data most compounds retested in dose-response had high values. Format: functional. The settings on record: 30 µM.
Chain of Chromo domain-containing protein 1 (Saccharomyces cerevisiae (strain ATCC 204508 / S288c) (Baker's yeast)) (P32657 whole entry, the tested form may be a part): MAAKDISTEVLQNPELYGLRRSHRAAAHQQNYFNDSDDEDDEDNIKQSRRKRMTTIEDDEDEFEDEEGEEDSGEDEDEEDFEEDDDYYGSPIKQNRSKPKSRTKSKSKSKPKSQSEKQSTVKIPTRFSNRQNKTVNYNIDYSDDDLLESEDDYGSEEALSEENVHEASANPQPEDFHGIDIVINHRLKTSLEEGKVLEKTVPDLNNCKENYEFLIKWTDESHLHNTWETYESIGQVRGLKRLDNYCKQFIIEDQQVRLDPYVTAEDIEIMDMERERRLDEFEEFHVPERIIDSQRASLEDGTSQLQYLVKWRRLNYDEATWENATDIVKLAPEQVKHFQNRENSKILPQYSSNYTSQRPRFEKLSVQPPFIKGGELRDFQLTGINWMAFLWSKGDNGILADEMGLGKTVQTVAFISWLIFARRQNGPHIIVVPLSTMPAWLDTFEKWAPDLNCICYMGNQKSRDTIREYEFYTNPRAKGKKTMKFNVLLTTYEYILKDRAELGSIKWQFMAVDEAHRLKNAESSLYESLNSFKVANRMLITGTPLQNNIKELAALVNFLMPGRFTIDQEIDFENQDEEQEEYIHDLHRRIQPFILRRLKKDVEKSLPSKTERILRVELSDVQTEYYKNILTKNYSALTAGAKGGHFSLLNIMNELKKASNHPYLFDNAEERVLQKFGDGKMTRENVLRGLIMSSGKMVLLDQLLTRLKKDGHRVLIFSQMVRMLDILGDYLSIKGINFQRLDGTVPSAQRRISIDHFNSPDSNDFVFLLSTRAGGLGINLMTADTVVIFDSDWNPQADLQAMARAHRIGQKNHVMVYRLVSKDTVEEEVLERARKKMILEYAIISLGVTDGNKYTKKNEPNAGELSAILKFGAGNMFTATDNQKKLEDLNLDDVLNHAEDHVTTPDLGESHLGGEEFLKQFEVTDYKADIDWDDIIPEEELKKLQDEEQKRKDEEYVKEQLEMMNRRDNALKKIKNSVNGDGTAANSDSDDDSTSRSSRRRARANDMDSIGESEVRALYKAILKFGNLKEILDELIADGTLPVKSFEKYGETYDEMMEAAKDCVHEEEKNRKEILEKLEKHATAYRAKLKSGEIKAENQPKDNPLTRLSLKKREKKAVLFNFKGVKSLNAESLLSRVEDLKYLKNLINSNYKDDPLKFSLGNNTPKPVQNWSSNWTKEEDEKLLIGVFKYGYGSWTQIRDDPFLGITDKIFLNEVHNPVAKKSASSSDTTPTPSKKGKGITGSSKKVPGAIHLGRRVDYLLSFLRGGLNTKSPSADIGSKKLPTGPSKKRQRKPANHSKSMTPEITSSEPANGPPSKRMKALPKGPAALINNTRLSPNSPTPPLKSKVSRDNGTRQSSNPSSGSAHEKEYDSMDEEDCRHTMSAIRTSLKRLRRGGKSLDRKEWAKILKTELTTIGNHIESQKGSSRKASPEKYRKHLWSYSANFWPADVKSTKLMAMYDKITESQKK

Chain of Sialic acid-binding Ig-like lectin 9 (Homo sapiens) (Q9Y336 whole entry): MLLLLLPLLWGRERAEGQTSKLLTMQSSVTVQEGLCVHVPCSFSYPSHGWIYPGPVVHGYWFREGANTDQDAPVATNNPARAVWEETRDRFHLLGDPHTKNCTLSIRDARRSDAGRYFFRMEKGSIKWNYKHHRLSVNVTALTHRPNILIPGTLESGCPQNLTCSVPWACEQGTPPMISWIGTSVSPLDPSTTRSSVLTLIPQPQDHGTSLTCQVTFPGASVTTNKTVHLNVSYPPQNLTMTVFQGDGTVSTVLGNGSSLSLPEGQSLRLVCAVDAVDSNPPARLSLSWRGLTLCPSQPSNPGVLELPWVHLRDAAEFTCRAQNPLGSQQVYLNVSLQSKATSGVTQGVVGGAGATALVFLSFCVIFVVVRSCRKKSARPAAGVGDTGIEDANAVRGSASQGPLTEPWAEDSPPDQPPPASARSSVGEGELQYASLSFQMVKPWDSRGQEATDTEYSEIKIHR

For the compound `Cc1nc([C@@H]2C[C@@H]3CCN(C(=O)c4occc4C)C[C@H]3O2)no1`, the Percent Effect in assay [1] is -6.42%; in assay [2], 0%; in assay [3], 6.51%; in assay [4] it was 3.94%; with Trypanosoma cruzi it was -1.74%; in [5], -52.1%. For the same compound, the Percent Effect in assay [6] was 4.1%; in the assay listed under Homo sapiens, 7.9%; in assay [7], -1.04%; in assay [8], -5%; in [9] it was -4.87%.

`CN(Cc1cnn(C)c1)C(=O)NCc1csc(Br)c1`: the Percent Effect is -1.72% in assay [1]; 16.2% in assay [2]; 10.9% in [3]; -2.71% in assay [4]; -8.08% with Trypanosoma cruzi; 2.77% in assay [5]. Also, the Percent Effect was 14.7% in assay [6]; 17.1% in the assay listed under Homo sapiens; -3.96% in assay [7]; -1.22% in assay [8]; -6.6% in assay [9].

`CSCc1cccc(C(=O)N2CCN(CC(C)O)CC2)c1` (stereo unspecified): the Percent Effect in [1] was -1.86%; in assay [2], -2.6%; in assay [3] it was -1.05%; in [4] it was 3.73%; with Trypanosoma cruzi, -7.68%; in assay [5] it was 2.13%. Further, the Percent Effect in [6] was 11.8%; in the assay listed under Homo sapiens, 17.2%; in assay [7], 1.94%; in [8], -2.44%; in [9], -1.72%.

For the compound `CNC(=O)CCc1cc(C)nc(C2CCCN2)c1` (stereo unspecified), the Percent Effect is -6.62% in assay [1]; 14.9% in assay [2]; 6.02% in assay [3]; 1.63% in assay [4]; 2.17% in the assay with Trypanosoma cruzi; -3.02% in [5]. Further, the Percent Effect in [6] was 6.08%; in the assay listed under Homo sapiens it was -9.75%; in assay [7], 2.15%; in assay [8] it was 11.7%; in assay [9] it was -23.7%.

With `CCCn1ccc(C(=O)N2CCC(C)CC2)n1`, the Percent Effect is -3.61% in assay [1]; 10.4% in assay [2]; 1.17% in assay [3]; 5.81% in assay [4]; 0.295% in the assay on Trypanosoma cruzi; -44.1% in assay [5]. Also, the Percent Effect is 6.49% in assay [6]; -8.22% in the assay listed under Homo sapiens; 8.6% in assay [7]; 18.5% in [8]; -1.29% in assay [9].

On to `COC(=O)c1cc(C(=O)N2CCCCCC2)n(-c2ccccc2)n1`, for which the Percent Effect is -5.27% in [1]; 2.63% in [2]; 0.404% in assay [3]; 4.54% in assay [4]; -5.08% in the assay on Trypanosoma cruzi; 1.92% in [5]. Besides, the Percent Effect is -3.51% in assay [6]; 18.4% in the assay filed under Homo sapiens; 2.45% in [7]; 9.76% in assay [8]; -1.11% in assay [9].

Turning to `CNc1cc2c(nn1)CCN(C(=O)c1ccc(-n3nccc3C)cc1)C2`, the Percent Effect in assay [1] was -3.9%; in assay [2], 7.79%; in assay [3], -0.653%; in [4], -3.32%; with Trypanosoma cruzi, 6.56%; in assay [5] it was -1.9%. In addition, the Percent Effect in assay [6] was 11.4%; in the assay listed under Homo sapiens, 14.4%; in assay [7], 6.67%; in [8], 9.41%; in assay [9], -16.2%.

As to `COc1ccccc1C1(C(=O)NCCN2CCOCC2)CCOCC1`, the Percent Effect in assay [1] is -0.484%; in assay [2] it was 10.8%; in [3] it was -1.78%; in [4], -1.23%; in the assay with Trypanosoma cruzi, -0.0943%; in [5], -2.81%. Moreover, the Percent Effect in assay [6] was 12.4%; in the assay filed under Homo sapiens it was -15.9%; in assay [7] it was 3.45%; in assay [8], 13.6%; in [9], -7.26%.

Consider `Cc1ncc(CNC(=O)Nc2cc(C(F)(F)F)c[nH]c2=O)s1`, for which the Percent Effect in [1] was -6.87%; in assay [2] it was -1.39%; in assay [3] it was -10.2%; in assay [4] it was -4.64%; with Trypanosoma cruzi, -5.34%; in assay [5], 2.65%. Further, the Percent Effect is 18.2% in [6]; -11.2% in the assay filed under Homo sapiens; -1.05% in assay [7]; -2.56% in [8]; 0.478% in [9].

For `CCCNC(=O)c1sccc1N(C)S(=O)(=O)c1ccc(Cl)cc1`, the Percent Effect in [1] was 1.13%; in assay [2], 7.89%; in assay [3] it was -1.42%; in [4], -7.73%; with Trypanosoma cruzi it was -8.67%; in assay [5], 9.47%. The Percent Effect in assay [6] was 13.3%; in the assay filed under Homo sapiens it was 38.4%; in [7] it was -4.25%; in [8], -2.6%; in assay [9], -1.51%.

Turning to `CNC(=O)c1cccc(NC(=O)Cn2nc(-c3cccs3)oc2=O)c1`, the Percent Effect in assay [1] was -8.44%; in [2], 13.5%; in assay [3] it was 133%; in [4], 18.8%; with Trypanosoma cruzi it was 9.38%; in assay [5], -0.924%. The Percent Effect in assay [6] is 4.13%; in the assay filed under Homo sapiens, -0.599%; in assay [7] it was 6.93%; in assay [8], 13.4%; in assay [9], -2.88%.
